# About 2,000 (36%) of roughly 5,500 compounds were called active. Not shown: some 18% with an inconclusive outcome. The list shows a part of the results. Values without a mark were called inactive. No stated cut-off is given here; in the data, active means normalized growth mostly below about 0.91 (no sharp cut-off); inconclusive means no clear call, values can overlap the other calls; inactive means mostly above about 0.92.
# Test: chemical genetic growth profiling, strain panel (AID 1159580);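 further: tested at 20 µM; growth read once vehicle control cultures reached saturation at 30 °C; 1 = growth at the plate median or of vehicle wells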
# Conditions: growth OD
structure (smiles),measurement,setting,value
COc1ccc(CC(=O)c2ccc(O)cc2O)cc1,normalized growth,"S. cerevisiae deletion strains, locus YKL068W, stronger effect = lower value",0.98
same,normalized growth,"S. cerevisiae deletion strains, locus YKL085W, strain MDH1 (second series), stronger effect = lower value",0.992
same,normalized growth,"S. cerevisiae deletion strains, locus YKL085W, strain MDH1, stronger effect = lower value",0.992
same,normalized growth,"S. cerevisiae deletion strains, locus YKL160W, strain elf1, stronger effect = lower value",0.938
same,normalized growth,"S. cerevisiae deletion strains, locus YKL190W, strain CNB1, stronger effect = lower value",0.975
same,normalized growth,"S. cerevisiae deletion strains, locus YKR001C, strain vps1, stronger effect = lower value",0.766 (active)
same,normalized growth,"S. cerevisiae deletion strains, locus YKR026C, strain gcn3, stronger effect = lower value",0.988
same,normalized growth,"S. cerevisiae deletion strains, locus YKR091W, strain srl3, stronger effect = lower value",0.988
same,normalized growth,"S. cerevisiae deletion strains, locus YLL001W, strain dnm1, stronger effect = lower value",0.944
same,normalized growth,"S. cerevisiae deletion strains, locus YLL026W, stronger effect = lower value",0.993
same,normalized growth,"S. cerevisiae deletion strains, locus YLL041C, strain sdh2, stronger effect = lower value",0.99
same,normalized growth,"S. cerevisiae deletion strains, locus YLR027C, strain aat2, stronger effect = lower value",0.997
same,normalized growth,"S. cerevisiae deletion strains, locus YLR039C, strain RIC1, stronger effect = lower value",0.686
same,normalized growth,"S. cerevisiae deletion strains, locus YLR058C, strain SHM2, stronger effect = lower value",0.946
same,normalized growth,"S. cerevisiae deletion strains, locus YLR102C, strain apc9, stronger effect = lower value",0.966
same,normalized growth,"S. cerevisiae deletion strains, locus YLR113W, strain HOG1, stronger effect = lower value",0.938
same,normalized growth,"S. cerevisiae deletion strains, locus YLR221C, strain rsa3, stronger effect = lower value",0.955
same,normalized growth,"S. cerevisiae deletion strains, locus YLR258W, strain gsy2, stronger effect = lower value",0.984
same,normalized growth,"S. cerevisiae deletion strains, locus YLR262C, strain YPT6 (second series), stronger effect = lower value",0.768 (active)
same,normalized growth,"S. cerevisiae deletion strains, locus YLR262C, strain YPT6, stronger effect = lower value",0.669
same,normalized growth,"S. cerevisiae deletion strains, locus YLR268W, strain sec22, stronger effect = lower value",0.931
same,normalized growth,"S. cerevisiae deletion strains, locus YLR320W, strain mms22, stronger effect = lower value",0.895
same,normalized growth,"S. cerevisiae deletion strains, locus YLR330W, strain CHS5, stronger effect = lower value",0.923
same,normalized growth,"S. cerevisiae deletion strains, locus YLR342W, strain FKS1 (second series), stronger effect = lower value",0.864
same,normalized growth,"S. cerevisiae deletion strains, locus YLR342W, strain FKS1, stronger effect = lower value",0.972
same,normalized growth,"S. cerevisiae deletion strains, locus YLR357W, strain rsc2, stronger effect = lower value",1.01
same,normalized growth,"S. cerevisiae deletion strains, locus YLR370C, strain arc18, stronger effect = lower value",0.978
same,normalized growth,"S. cerevisiae deletion strains, locus YLR371W, strain rom2, stronger effect = lower value",0.86 (active)
same,normalized growth,"S. cerevisiae deletion strains, locus YLR384C, strain iki3, stronger effect = lower value",0.999
same,normalized growth,"S. cerevisiae deletion strains, locus YLR418C, strain cdc73, stronger effect = lower value",0.744 (active)
same,normalized growth,"S. cerevisiae deletion strains, locus YML016C, strain PPZ1, stronger effect = lower value",0.976
same,normalized growth,"S. cerevisiae deletion strains, locus YML032C, strain rad52, stronger effect = lower value",0.938
same,normalized growth,"S. cerevisiae deletion strains, locus YML120C, strain ndi1, stronger effect = lower value",0.988
same,normalized growth,"S. cerevisiae deletion strains, locus YML124C, strain tub3, stronger effect = lower value",0.981
same,normalized growth,"S. cerevisiae deletion strains, locus YMR058W, strain fet3, stronger effect = lower value",0.969
same,normalized growth,"S. cerevisiae deletion strains, locus YMR078C, strain ctf18, stronger effect = lower value",0.956
same,normalized growth,"S. cerevisiae deletion strains, locus YMR125W, strain sto1, stronger effect = lower value",0.997
same,normalized growth,"S. cerevisiae deletion strains, locus YMR129W, stronger effect = lower value",0.993
same,normalized growth,"S. cerevisiae deletion strains, locus YMR205C, strain PFK2, stronger effect = lower value",0.92
same,normalized growth,"S. cerevisiae deletion strains, locus YMR223W, strain ubp8, stronger effect = lower value",0.952
same,normalized growth,"S. cerevisiae deletion strains, locus YMR231W, strain pep5, stronger effect = lower value",0.968
same,normalized growth,"S. cerevisiae deletion strains, locus YMR307W, strain GAS1, stronger effect = lower value",0.688
same,normalized growth,"S. cerevisiae deletion strains, locus YNL067W, strain RPL9B, stronger effect = lower value",0.945
same,normalized growth,"S. cerevisiae deletion strains, locus YNL071W, strain lat1, stronger effect = lower value",0.851 (active)
same,normalized growth,"S. cerevisiae deletion strains, locus YNL128W, strain TEP1, stronger effect = lower value",0.98
same,normalized growth,"S. cerevisiae deletion strains, locus YNL153C, strain GIM3, stronger effect = lower value",0.978
same,normalized growth,"S. cerevisiae deletion strains, locus YNL183C, strain NPR1, stronger effect = lower value",0.91
same,normalized growth,"S. cerevisiae deletion strains, locus YNL209W, strain ssb2, stronger effect = lower value",0.998
same,normalized growth,"S. cerevisiae deletion strains, locus YNL233W, strain BNI4, stronger effect = lower value",0.935
same,normalized growth,"S. cerevisiae deletion strains, locus YNL248C, strain rpa49, stronger effect = lower value",0.987
same,normalized growth,"S. cerevisiae deletion strains, locus YNL250W, strain rad50, stronger effect = lower value",1.02
same,normalized growth,"S. cerevisiae deletion strains, locus YNL271C, strain bni1, stronger effect = lower value",0.964
same,normalized growth,"S. cerevisiae deletion strains, locus YNL298W, strain CLA4, stronger effect = lower value",0.949
same,normalized growth,"S. cerevisiae deletion strains, locus YNL307C, strain MCK1, stronger effect = lower value",0.699 (active)
same,normalized growth,"S. cerevisiae deletion strains, locus YNL322C, strain KRE1 (second series), stronger effect = lower value",0.971
same,normalized growth,"S. cerevisiae deletion strains, locus YNL322C, strain KRE1, stronger effect = lower value",0.952
same,normalized growth,"S. cerevisiae deletion strains, locus YNR049C, strain mso1, stronger effect = lower value",0.986
same,normalized growth,"S. cerevisiae deletion strains, locus YNR052C, strain pop2, stronger effect = lower value",0.973
same,normalized growth,"S. cerevisiae deletion strains, locus YOL012C, strain htz1",1.38
same,normalized growth,"S. cerevisiae deletion strains, locus YOL147C, strain pex11, stronger effect = lower value",0.908 (active)
same,normalized growth,"S. cerevisiae deletion strains, locus YOR001W, strain rrp6, stronger effect = lower value",0.998
same,normalized growth,"S. cerevisiae deletion strains, locus YOR061W, strain CKA2, stronger effect = lower value",0.983
same,normalized growth,"S. cerevisiae deletion strains, locus YOR069W, strain VPS5, stronger effect = lower value",0.965
same,normalized growth,"S. cerevisiae deletion strains, locus YOR070C, strain gyp1, stronger effect = lower value",0.962
same,normalized growth,"S. cerevisiae deletion strains, locus YOR080W, strain dia2, stronger effect = lower value",0.999
same,normalized growth,"S. cerevisiae deletion strains, locus YOR083W, strain WHI5, stronger effect = lower value",0.946
same,normalized growth,"S. cerevisiae deletion strains, locus YOR106W, strain vam3, stronger effect = lower value",0.952
same,normalized growth,"S. cerevisiae deletion strains, locus YOR136W, strain idh2, stronger effect = lower value",0.972
same,normalized growth,"S. cerevisiae deletion strains, locus YOR144C, strain elg1, stronger effect = lower value",0.966
same,normalized growth,"S. cerevisiae deletion strains, locus YOR184W, strain ser1, stronger effect = lower value",0.831 (active)
same,normalized growth,"S. cerevisiae deletion strains, locus YOR231W, strain MKK1, stronger effect = lower value",0.953
same,normalized growth,"S. cerevisiae deletion strains, locus YOR265W, strain rbl2, stronger effect = lower value",0.974
same,normalized growth,"S. cerevisiae deletion strains, locus YOR270C, strain vph1, stronger effect = lower value",0.84
same,normalized growth,"S. cerevisiae deletion strains, locus YOR290C, strain snf2, stronger effect = lower value",0.929
same,normalized growth,"S. cerevisiae deletion strains, locus YOR316C, strain cot1, stronger effect = lower value",0.966
same,normalized growth,"S. cerevisiae deletion strains, locus YPL051W, strain arl3, stronger effect = lower value",0.885 (active)
same,normalized growth,"S. cerevisiae deletion strains, locus YPL078C, strain atp4, stronger effect = lower value",0.911
same,normalized growth,"S. cerevisiae deletion strains, locus YPL106C, strain sse1, stronger effect = lower value",1.02
same,normalized growth,"S. cerevisiae deletion strains, locus YPL240C, strain hsp82, stronger effect = lower value",0.978
same,normalized growth,"S. cerevisiae deletion strains, locus YPL256C, strain CLN2, stronger effect = lower value",0.969
same,normalized growth,"S. cerevisiae deletion strains, locus YPR119W, strain clb2, stronger effect = lower value",0.975
same,normalized growth,"S. cerevisiae deletion strains, locus YPR141C, strain kar3, stronger effect = lower value",0.983
same,normalized growth,"S. cerevisiae deletion strains, locus YPR163C, strain tif3, stronger effect = lower value",0.752 (active)
same,normalized growth,"S. cerevisiae deletion strains, locus YPR167C, strain met16, stronger effect = lower value",0.97
same,normalized growth,"S. cerevisiae deletion strains, strain wtn01, stronger effect = lower value",0.919
same,normalized growth,"S. cerevisiae strains, strain wild type, stronger effect = lower value",0.95

# Reference: PubChem BioAssay AID1159580 (chemical genetic matrix, 2015)
